Test results: PubChem BioAssay AID651704 (Broad Institute, 2012)
Screen size: about 350,000 compounds; about 1,600 (0.46%) were called active. This excerpt belongs to a sample that is enriched for actives. Unmarked numbers belong to inactive results.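 The calls were made as follows: active = every replicate reaching a set inhibition limit, whatever the replicate mean (cut at about 25% in these data); inconclusive = mean inhibition reaches that limit but some replicates miss it; inactive = the rest.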

What follows are compounds tested against Protein AF-9 (Homo sapiens) (UniProt P42568) (assay: inhibitors of AF4 peptide binding to AF9, primary screen, biochemical, AlphaScreen, biotin-AF4 peptide, FLAG-AF9, single point (AID 651704;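 also: 0% = plate neutral control median and 100% = total signal loss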)). Settings: at 10 µM, stronger effect = higher value.
Protein AF-9 (Homo sapiens), sequence (P42568 whole entry, looked up): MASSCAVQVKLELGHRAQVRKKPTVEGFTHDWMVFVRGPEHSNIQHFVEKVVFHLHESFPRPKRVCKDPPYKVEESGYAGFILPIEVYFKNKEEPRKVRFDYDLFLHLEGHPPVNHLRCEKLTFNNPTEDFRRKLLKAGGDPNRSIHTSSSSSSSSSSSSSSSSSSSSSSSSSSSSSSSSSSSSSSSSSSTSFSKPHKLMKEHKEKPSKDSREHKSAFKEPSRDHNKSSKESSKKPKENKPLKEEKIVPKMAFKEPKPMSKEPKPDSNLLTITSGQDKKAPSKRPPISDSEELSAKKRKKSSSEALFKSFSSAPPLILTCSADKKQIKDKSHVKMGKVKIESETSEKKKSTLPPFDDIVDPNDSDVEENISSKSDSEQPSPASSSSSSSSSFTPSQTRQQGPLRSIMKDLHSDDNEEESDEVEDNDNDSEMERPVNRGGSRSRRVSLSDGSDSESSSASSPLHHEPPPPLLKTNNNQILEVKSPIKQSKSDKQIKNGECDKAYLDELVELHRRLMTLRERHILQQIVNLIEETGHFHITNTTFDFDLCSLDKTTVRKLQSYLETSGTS
With `CCOc1cccc(=NC2CCCCC2)c2c(C)[nH]c(C)c12` the inhibition was 31.5% (active).
Compound `O=c1[nH]c2ccccc2n1C1CCN(C(c2ccccc2)c2nnnn2Cc2ccccc2)CC1` (stereo not given) has an inhibition of 2.84%.
`O=C1NC(=O)N(Cc2ccco2)C(=O)/C1=C\c1cccn1CCOc1ccccc1` showed an inhibition of -1.69%.
`COC(=O)[C@H]1[C@H](CO)[C@H]2Cn3c(ccc(-c4ccccc4F)c3=O)[C@@H]1N2C(=O)C1CCC1` was tested, and the inhibition was 1.06%.
For `O=C(O)[C@@H]1[C@@H](CO)[C@@H]2Cn3c(ccc(-c4ccccc4F)c3=O)[C@H]1N2C(=O)c1cccnc1`, the inhibition was 1.92%.
In the case of `O=C(O)COc1ccccc1/C=C1\C(=O)NC(=O)N(CCC2=CCCCC2)C1=O`, the inhibition was 51.4% (active).
With `Cc1cc2ccccn2c1C(C[N+](=O)[O-])c1c(F)cccc1Cl` (stereo not given) the inhibition was 25.5% (active).
Work on `CSCCC(c1nnnn1C(C)(C)C)N1CCC(n2c(=O)[nH]c3ccccc32)CC1` (stereo not given) yielded an inhibition of 14%.
Compound `C[C@@H]1CN([C@H](C)CO)C(=O)CCCn2cc(nn2)CO[C@@H]1CN(C)C(=O)Oc1cccc2ccccc12` has an inhibition of -0.246%.
With `O=C1NC(=O)N(CCc2ccc(F)cc2)C(=O)/C1=C/C=C/c1ccccc1` the inhibition was 7.75%.
With `CCOC(=O)[C@]12Cc3cc(OC)ccc3[C@H]1N(C(C)C)C(=O)c1ccccc12` the inhibition was -1.49%.
Compound `COC(=O)C1=C(c2ccc(OCc3ccccc3)cc2)C[C@@H]2CC[C@H]1N2C(=O)NCc1ccc(Cl)cc1` has an inhibition of -0.419%.
Compound `COc1ccc2c(c1)NP(=S)(c1ccccc1)N2` (stereo not given) has an inhibition of -0.621%.
Compound `O=c1[nH]c2ccccc2n1C1CCN(C(c2ccnc3ccccc23)c2nnnn2Cc2ccccc2)CC1` (stereo not given) has an inhibition of -0.349%.
`O=C1NCN(c2ccccc2)C12CCN(C(c1cccs1)c1nnnn1C1CCCCC1)CC2` (stereo not given) showed an inhibition of 8.26%.
For `O=C(NC[C@@H]1CC[C@H]2NC[C@H]2O1)C1CCCC1`, the inhibition was -2.73%.
With `CCC1(C)CC(CCNCc2ccc(N(C)C)cc2)(c2ccc(F)cc2)CCO1` (stereo not given) the inhibition was 28.4% (active).
With `CCn1cc(CN2CCCC(C(=O)c3cccc(C(F)(F)F)c3)C2)cn1` (stereo not given) the inhibition was 0.062%.
Work on `CC(C)CN1Cc2cc(N3CCCCC3)ccc2-n2nncc2C1` yielded an inhibition of 6.47%.
`Cc1ncoc1C(=O)NCC1=C(c2cccc3ccccc23)C[C@@H]2CC[C@H]1N2Cc1ccco1` gave an inhibition of 3.14%.
